According to PubChem BioAssay (NCI):
Compounds without any hit were thinned out: in the full panel of roughly 79,000, 15% have a hit. The source made the active and inactive calls. Rule as the data show it: active = growth inhibition above about 70%; inactive = the rest.

Legend:
[1] = NCI Yeast Anticancer Drug Screen. Data for the rad50 strain (AID 155);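 also: 0% = growth of vehicle-only cultures of the same strain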; details: S. cerevisiae rad50 strain growth inhibition; at 50.0 µM; stronger effect = higher value
Method in brief: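 Growth of the mutant yeast was measured after compound exposure and referenced to vehicle-treated cultures.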

[2] = NCI Yeast Anticancer Drug Screen. Data for the mec2-1 strain (AID 157); details: S. cerevisiae mec2-1 strain, at 50.0 µM, stronger effect = higher value
Method in brief: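 Vehicle-treated cultures served as reference for growth inhibition of compound-exposed mec2-1 yeast.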

[3] = NCI Yeast Anticancer Drug Screen. Data for the sgs1 mgt1 strain (AID 161);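 also: 0% = growth of cultures given vehicle only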; details: S. cerevisiae sgs1 mgt1 strain, at 50.0 µM, stronger effect = higher value
Method in brief: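 Test agents were incubated with a DNA-repair-mutant yeast strain. Growth was then read and compared against vehicle-treated controls.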

[4] = NCI Yeast Anticancer Drug Screen. Data for the cln2 rad14 strain (AID 165);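 also: 0% = growth equal to vehicle treated cultures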; details: S. cerevisiae cln2 rad14 strain, at 50.0 µM, stronger effect = higher value
Method in brief: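 Each compound was tested on cln2 rad14 yeast. Inhibition of growth was calculated against vehicle-exposed controls.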

[5] = NCI Yeast Anticancer Drug Screen. Data for the bub3 strain (AID 167); details: S. cerevisiae bub3 mutant strain, at 50.0 µM, stronger effect = higher value
Method in brief: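 Whole-cell yeast assay. The mutant strain was incubated with compounds, and growth inhibition was determined by comparison with vehicle-treated cells.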

[6] = NCI Yeast Anticancer Drug Screen. Data for the mlh1 rad18 strain (AID 175); details: S. cerevisiae mlh1 rad18 strain growth inhibition; at 50.0 µM; stronger effect = higher value
Method in brief: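 Vehicle-treated cultures served as the reference for growth inhibition in a yeast strain carrying DNA damage repair alterations exposed to each compound.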

Measured: growth inhibition

CC1C(c2ccccc2)NC(c2ccccc2)C(C)C1(O)c1ccccc1 (stereo unspecified)
inactive: [1] 10.3% | [2] 5.3% | [3] 11.6% | [4] -23.1% | [5] 11.1% | [6] 16.4%

CCCCOC(=O)c1ccccc1
inactive: [1] -7% | [2] 13.7% | [3] -10.2% | [4] -2.8% | [5] -1.4% | [6] 18.1%

Clc1ccc(N=C(Oc2ccc(Cl)cc2)c2ccccc2)cc1
inactive: [1] 4.95% | [2] 7.35% | [3] -4.85% | [4] -12.4% | [5] 0.25% | [6] 3.6%

F[Si](c1ccccc1)(c1ccccc1)c1cccc2ccccc12
active: [1] 98.7% | [2] 98.6% | [3] 99.2% | [4] 98.8% | [5] 98.5% | [6] 98.8%

N#CCCC1(CCC#N)CCCCCCC(CCC#N)(CCC#N)C(O)C1O (stereo unspecified)
inactive: [1] 10.8% | [2] -12% | [3] -6.45% | [4] 3.15% | [5] -15.2% | [6] -46.2%

O=C1CCC(c2nc3ccccc3o2)C(=O)N1 (stereo unspecified)
inactive: [1] -5.1% | [2] -20.5% | [3] -10.6% | [4] 0.65% | [5] -11.2% | [6] -13.7%

COC(=O)C1C2CC3C(OC(=O)C31)C2OC(=O)[C@](OC)(c1ccccc1)C(F)(F)F (stereo partly specified)
inactive: [1] 24.2% | [2] 20.9% | [3] 10.6% | [4] -25.4% | [5] 15.5% | [6] 28.6%

CCC(=O)OC1=CC(=O)c2ccccc2C1=O
inactive: [1] 11.6% | [2] 12.4% | [3] 4.7% | [4] 8.6% | [5] -15.5% | [6] 12.6%

O=c1cc(Nc2ccccc2Cl)[nH]c(=O)[nH]1
inactive: [1] 9.8% | [2] 2.2% | [3] -5.15% | [4] -41.8% | [5] -27.4% | [6] -13.2%

CSc1nnc(SC)s1
inactive: [1] -3.3% | [2] -22.6% | [3] -18.8% | [4] 22.9% | [5] 1.4% | [6] -9.35%

CC(=O)CCc1ccc(OC(=O)C(Cl)Cl)cc1
inactive: [1] 27% | [2] 12.1% | [3] 18.7% | [4] 13.8% | [5] 13.9% | [6] 29.6%

N/C=N/O
inactive: [1] 19.9% | [2] 4.35% | [3] 16.6% | [4] 18.2% | [5] 18.8% | [6] 22.7%

Nc1ccc2cc(S(=O)(=O)O)cc(O)c2c1
inactive: [1] 28.8% | [2] -4.55% | [3] -34.5% | [4] -85.8% | [5] 6.85% | [6] 15.2%

C1=NN=C2C=C3CCc4ccccc4C3CC12 (stereo unspecified)
inactive: [1] 7.45% | [2] 7.25% | [3] -1.2% | [4] -16.9% | [5] -15.9% | [6] 18.6%

Cc1ccc(NC(=S)NC(=O)c2ccccc2)cc1
inactive: [1] 10.9% | [2] 4.95% | [3] 8.7% | [4] -55.7% | [5] 3.3% | [6] 24.4%

CC(O[Si](C)(C)C(C)(C)C)[C@H](NC(=O)OCC(Cl)(Cl)Cl)C(=O)O (stereo partly specified)
inactive: [1] -9.6% | [2] -27.8% | [3] -17.1% | [4] 26.1% | [5] -45% | [6] -14.8%

CC(=O)OC1/C=C(\C)C(OC(C)=O)C/C=C(/C)CCC2C(/C=C/C1=O)C2(C)C (stereo unspecified)
active: [1] 78.9% | [2] 74.4% | [3] 78.1% | [5] 71.2% | [6] 74%
inactive: [4] 64.1%

CNC(=O)C1CCCN1C(=O)C(Cc1cnc[nH]1)NC(=O)C1CCC(=O)N1 (stereo unspecified)
inactive: [1] -21.2% | [2] -13.9% | [3] -11.6% | [4] 11.9% | [5] -14.1% | [6] -16.8%

CC(C)/C(Cl)=N\OC(=O)Nc1ccc(C#N)cc1
inactive: [1] -22.4% | [2] 52% | [3] 51.2% | [4] 11% | [5] 60.1% | [6] 41%

CN(CCO)c1cnn(CCO)c(=O)c1Cl
inactive: [1] -14.9% | [2] -8.25% | [3] -17.6% | [4] -6.15% | [5] 8.2% | [6] -7.45%

C=C(Cl)Cc1c(O)c2c(c(O)c1CC(=C)Cl)C(=O)c1ccccc1C2=O
inactive: [1] -39.2% | [2] -42.7% | [3] -50% | [4] 1.8% | [5] -18.1% | [6] -33.5%
